Counter-ions that a name gives are not always drawn. ± gives the standard deviation of the averaged measurements.
Tests used:
Test in all cases: growth (OD600 after 10 h); higher = more growth (less inhibition)
[1] = tested on: E. coli TESEC Alr+ wild-type control; settings: compound 0.1 mM; raw OD600 reference: median of DMSO wells 0.241, cell-free background 0.041
Procedure: (§1)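 TESEC Mtb Alr E. coli, or the Alr+ wild-type control, in 384-well plates with Prestwick library compounds at 0.1 mM and 1% DMSO, across arabinose induction levels of 1E3 to 1E7 nM. Growth is read as OD600 after 10 h at 37 °C in triplicate biological replicates.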

E. coli TESEC Mtb Alr [2] = settings: compound 0.1 mM
Procedure: as §1

E. coli TESEC Mtb Asd = settings: compound 0.1 mM
Procedure: (§2)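 TESEC E. coli strains in which the native enzyme is deleted and replaced by arabinose-inducible Mtb Asd, DapB, CysH or TrpD, each grown in its selective medium. Strains were screened against the Prestwick library at 0.1 mM and 1% DMSO in 384-well format at low and high arabinose induction. Growth is read as OD600 after 10 h in triplicate.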

E. coli TESEC Mtb DapB = settings: compound 0.1 mM
Procedure: as §2

[3] = tested on: E. coli TESEC Alr+ wild-type control; settings: compound 0.1 mM; raw OD600 reference: median of DMSO wells 0.49, cell-free background 0.052
Procedure: (§3)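 TESEC Mtb Alr E. coli (ΔaraC ΔtolC ΔentC Δalr ΔdadX, arabinose-inducible Mtb Alr) or the Alr+ wild-type control strain, grown in defined M9-fructose medium without D-alanine in 96-well plates with Prestwick library compounds at 0.1 mM and 1% DMSO. Low Alr induction is 0.1 µM arabinose and high induction is 10 mM arabinose.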

E. coli TESEC Mtb Alr [4] = settings: compound 0.1 mM; remark: listed apart in the source
Procedure: as §3

[5] = arabinose 1000 nM, raw OD600 reference: median of DMSO wells 0.294, cell-free background 0.041
[6] = arabinose 10000 nM, raw OD600 reference: median of DMSO wells 0.264, cell-free background 0.041
[7] = arabinose 100000 nM, raw OD600 reference: median of DMSO wells 0.201, cell-free background 0.041
[8] = arabinose 1000000 nM, raw OD600 reference: median of DMSO wells 0.193, cell-free background 0.041
[9] = arabinose 10000000 nM, raw OD600 reference: median of DMSO wells 0.146, cell-free background 0.041
[10] = arabinose induction (level): High, raw OD600 reference: median of DMSO wells 0.331, cell-free background 0.041
[11] = arabinose induction (level): Low, raw OD600 reference: median of DMSO wells 0.417, cell-free background 0.041
[12] = arabinose induction (level): High, raw OD600 reference: median of DMSO wells […], cell-free background 0.041
[13] = arabinose induction (level): Low, raw OD600 reference: median of DMSO wells 0.227, cell-free background 0.041
[14] = arabinose 100 nM, raw OD600 reference: median of DMSO wells 0.413, cell-free background 0.052
[15] = arabinose 10000000 nM, raw OD600 reference: median of DMSO wells […], cell-free background 0.052

| SMILES | growth [1] | growth (E. coli TESEC Mtb Alr [2]; [5]) | growth (E. coli TESEC Mtb Alr [2]; [6]) | growth (E. coli TESEC Mtb Alr [2]; [7]) | growth (E. coli TESEC Mtb Alr [2]; [8]) | growth (E. coli TESEC Mtb Alr [2]; [9]) | growth (E. coli TESEC Mtb Asd; [10]) | growth (E. coli TESEC Mtb Asd; [11]) | growth (E. coli TESEC Mtb DapB; [12]) | growth (E. coli TESEC Mtb DapB; [13]) | growth [3] | growth (E. coli TESEC Mtb Alr [4]; [14]) | growth (E. coli TESEC Mtb Alr [4]; [15]) |
| --- | --- | --- | --- | --- | --- | --- | --- | --- | --- | --- | --- | --- | --- |
| CC1(O)CCOC(=O)C1 (stereo not drawn) [Mevalonic-D, L acid lactone] | 0.244 ± 0.0056 | 0.304 ± 0.017 | 0.271 ± 0.0041 | 0.186 ± 0.019 | 0.203 ± 0.0065 | 0.141 ± 0.0074 | 0.269 ± 0.027 | 0.402 ± 0.022 | 0.183 ± 0.011 | 0.206 ± 0.024 | 0.506 ± 0.11 | 0.394 ± 0.03 | 0.349 ± 0.015 |
| COc1ccc(-c2ccc(=N)n(CCCC(=O)O)n2)cc1 [Gabazine bromide] | 0.247 ± 0.012 | 0.279 ± 0.029 | 0.262 ± 0.007 | 0.225 ± 0.027 | 0.19 ± 0.0086 | 0.148 ± 0.0044 | 0.232 ± 0.02 | 0.342 ± 0.055 | 0.206 ± 0.0056 | 0.208 ± 0.021 | 0.599 ± 0.11 | 0.402 ± 0.0095 | 0.341 ± 0.0049 |
| Nc1nc(=O)n([C@@H]2CS[C@H](CO)O2)cc1F [(-)-Emtricitabine] | 0.238 ± 0.0098 | 0.285 ± 0.0065 | 0.248 ± 0.0044 | 0.254 ± 0.061 | 0.172 ± 0.0027 | 0.147 ± 0.005 | 0.291 ± 0.092 | 0.419 ± 0.09 | 0.192 ± 0.024 | 0.218 ± 0.011 | 0.572 ± 0.0088 | 0.412 ± 0.0087 | 0.337 ± 0.012 |
| O=C1c2c(O)ccc(O)c2C(=O)c2c(NCCNCCO)ccc(NCCNCCO)c21 [Mitoxantrone dihydrochloride] | 0.355 ± 0.0023 | 0.3551 ± 0.0031 | 0.3438 ± 0.0024 | 0.3501 ± 0.0014 | 0.3506 ± 0.001 | 0.3496 ± 0.0028 | 0.36 ± 0.0066 | 0.3445 ± 0.0031 | 0.348 ± 0.0055 | 0.348 ± 0.0049 | 0.259 ± 0.051 | 0.231 ± 0.0097 | 0.292 ± 0.025 |
| Nc1nc(Cl)nc2c1ncn2[C@H]1C[C@H](O)[C@@H](CO)O1 [Cladribine] | 0.263 ± 0.14 | 0.165 ± 0.0084 | 0.0701 ± 0.0033 | 0.118 ± 0.018 | 0.0623 ± 0.0011 | 0.07457 ± 0.00035 | 0.409 ± 0.08 | 0.217 ± 0.015 | 0.244 ± 0.046 | 0.209 ± 0.018 | 0.577 ± 0.12 | 0.42 ± 0.0056 | 0.219 ± 0.031 |
| Cn1c(=O)c2c(ncn2CC(=O)O)n(C)c1=O [Acefylline] | 0.248 ± 0.0081 | 0.307 ± 0.01 | 0.253 ± 0.0048 | 0.21 ± 0.0073 | 0.191 ± 0.0048 | 0.138 ± 0.0046 | 0.297 ± 0.04 | 0.433 ± 0.014 | 0.196 ± 0.0038 | 0.207 ± 0.021 | 0.457 ± 0.013 | 0.408 ± 0.007 | 0.347 ± 0.01 |
| COc1c2occc2c(OC)c2c(=O)cc(C)oc12 [Khellin] | 0.206 ± 0.0044 | 0.2539 ± 0.0022 | 0.245 ± 0.0065 | 0.189 ± 0.0037 | 0.149 ± 0.0057 | 0.1439 ± 0.00044 | 0.317 ± 0.081 | 0.35 ± 0.016 | 0.182 ± 0.0039 | 0.253 ± 0.1 | 0.418 ± 0.038 | 0.3963 ± 0.0035 | 0.306 ± 0.032 |
| CC(C)(C)c1ccc(C(O)CCCN2CCC(C(O)(c3ccccc3)c3ccccc3)CC2)cc1 (stereo not drawn) [Terfenadine] | 0.205 ± 0.0036 | 0.207 ± 0.14 | 0.296 ± 0.0092 | 0.181 ± 0.0044 | 0.136 ± 0.072 | 0.158 ± 0.0023 | 0.265 ± 0.054 | 0.421 ± 0.013 | 0.199 ± 0.013 | 0.239 ± 0.014 | 0.0576 ± 0.0093 | 0.0737 ± 0.031 | 0.0518 ± 0.00085 |
| c1ccc2[nH]c(-c3cscn3)nc2c1 [Tiabendazole] | 0.222 ± 0.014 | 0.275 ± 0.0031 | 0.253 ± 0.011 | 0.203 ± 0.021 | 0.188 ± 0.0046 | 0.15 ± 0.011 | 0.278 ± 0.085 | 0.326 ± 0.1 | 0.186 ± 0.003 | 0.192 ± 0.023 | 0.572 ± 0.075 | 0.408 ± 0.011 | 0.316 ± 0.015 |
| Cc1c(C)c2c(c(C)c1O)CCC(C)(C(=O)O)O2 (stereo not drawn) [Trolox] | 0.247 ± 0.0084 | 0.295 ± 0.0077 | 0.255 ± 0.0029 | 0.209 ± 0.031 | 0.1784 ± 0.0016 | 0.143 ± 0.0045 | 0.272 ± 0.097 | 0.32 ± 0.15 | 0.242 ± 0.0084 | 0.222 ± 0.021 | 0.579 ± 0.053 | 0.405 ± 0.0096 | 0.316 ± 0.024 |
| CC(C[N+](C)(C)C)OC(N)=O (stereo not drawn) [Bethanechol chloride] | 0.24 ± 0.0039 | 0.283 ± 0.0042 | 0.28 ± 0.0036 | 0.195 ± 0.014 | 0.222 ± 0.021 | 0.139 ± 0.0046 | 0.373 ± 0.07 | 0.381 ± 0.028 | 0.2 ± 0.024 | 0.242 ± 0.025 | 0.603 ± 0.0074 | 0.438 ± 0.0061 | 0.349 ± 0.006 |
| NS(=O)(=O)c1cc2c(cc1C(F)(F)F)NCNS2(=O)=O [Hydroflumethiazide] | 0.2612 ± 0.002 | 0.296 ± 0.0066 | 0.262 ± 0.01 | 0.239 ± 0.011 | 0.1758 ± 0.0006 | 0.147 ± 0.0041 | 0.388 ± 0.036 | 0.442 ± 0.06 | 0.184 ± 0.012 | 0.239 ± 0.028 | 0.455 ± 0.035 | 0.406 ± 0.013 | 0.32 ± 0.053 |
| CN[C@@H]1[C@H](O)[C@H](NC)[C@H]2O[C@@]3(O)C(=O)C[C@@H](C)O[C@H]3O[C@@H]2[C@H]1O [Spectinomycin dihydrochloride] | 0.0517 ± 0.00091 | 0.0841 ± 0.0062 | 0.0632 ± 0.0013 | 0.075 ± 0.0085 | 0.0512 ± 0.00079 | 0.05437 ± 0.00031 | 0.0788 ± 0.0045 | 0.0788 ± 0.0017 | 0.0987 ± 0.0037 | 0.104 ± 0.013 | 0.228 ± 0.023 | 0.308 ± 0.021 | 0.0979 ± 0.014 |
| CN1Cc2c(N)cccc2C(c2ccccc2)C1 (stereo not drawn) [Nomifensine maleate] | 0.225 ± 0.0061 | 0.273 ± 0.0089 | 0.249 ± 0.0043 | 0.19 ± 0.036 | 0.1674 ± 0.0015 | 0.141 ± 0.0063 | 0.243 ± 0.026 | 0.357 ± 0.038 | 0.175 ± 0.013 | 0.181 ± 0.025 | 0.498 ± 0.078 | 0.4122 ± 0.0024 | 0.348 ± 0.019 |
| CCCOc1cc(N)ccc1C(=O)OCCN(CC)CC [Propoxycaine hydrochloride] | 0.229 ± 0.005 | 0.289 ± 0.0076 | 0.274 ± 0.01 | 0.199 ± 0.034 | 0.22 ± 0.011 | 0.138 ± 0.0039 | 0.36 ± 0.085 | 0.376 ± 0.079 | 0.225 ± 0.0078 | 0.22 ± 0.017 | 0.487 ± 0.08 | 0.41 ± 0.0052 | 0.361 ± 0.015 |
| O=c1n(CCCN2CCN(c3cccc(Cl)c3)CC2)nc2ccccn12 [Trazodone hydrochloride] | 0.203 ± 0.0052 | 0.24 ± 0.011 | 0.235 ± 0.0052 | 0.159 ± 0.0089 | 0.105 ± 0.0032 | 0.13 ± 0.0034 | 0.242 ± 0.051 | 0.404 ± 0.099 | 0.189 ± 0.014 | 0.243 ± 0.057 | 0.471 ± 0.043 | 0.406 ± 0.0066 | 0.255 ± 0.028 |

Reference: the supplement of paper PMC9262897, “Low-cost anti-mycobacterial drug discovery using engineered E. coli” (Nature Communications, 2022)
